From PubChem BioAssay (NCI)
Compounds without any hit were thinned out: in the full panel of roughly 83,000, 20% have a hit.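 The endpoint reported here, percent growth, reads 100 for growth as untreated, 0 for no net growth and -100 for all cells dead.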 Values without a mark were called inactive. Active and inactive are the calls of the source. Rule for the calls: active = growth percent below 10; inactive = the rest.

Assays:
Assay in all cases: NCI-60 one-dose screen, 48 h (100 = growth as untreated, 0 = no growth, -100 = all killed)
HL-60(TB) leukemia = settings: 10 µM unless noted
NCI-H322M lung = settings: 10 µM
HOP-62 NSCLC = settings: 10 µM
A549/ATCC NSCLC = settings: 10 µM
COLO 205 colon = settings: 10 µM
DU-145 prostate = settings: 10 µM
MALME-3M melanoma = settings: 10 µM
SF-268 CNS = settings: 10 µM
SF-295 CNS = settings: 10 µM
SF-539 CNS = settings: 10 µM
UACC-257 melanoma = settings: 10 µM
M14 melanoma = settings: 10 µM
HCT-15 colon = settings: 10 µM
HT29 colon = settings: 10 µM
SNB-75 CNS = settings: 10 µM
SNB-19 CNS = settings: 10 µM
SK-MEL-5 melanoma = settings: 10 µM
UACC-62 melanoma = settings: 10 µM
SK-MEL-28 melanoma = settings: 10 µM
SK-MEL-2 melanoma = settings: 10 µM

For N#Cc1c(-c2ccc(Br)cc2)nc2n[nH]c(-c3ccc(Br)cc3)c2c1-c1ccc(F)cc1, the growth (HL-60(TB) leukemia) was 80.4%.
CCOP(=O)(CC(F)(F)C(F)(F)F)OCC gave a growth (NCI-H322M lung) of 100%, a growth (HOP-62 NSCLC) of 90.9% and a growth (A549/ATCC NSCLC) of 76.2%. The growth (COLO 205 colon) was -68% (active), the growth (DU-145 prostate) was 14.9% and the growth (MALME-3M melanoma) was -70.4% (active). For the same molecule, the growth (SF-268 CNS) was 80.4%, the growth (SF-295 CNS) was 97.7% and the growth (SF-539 CNS) was -48.6% (active). The growth (UACC-257 melanoma) was -31.4% (active), the growth (M14 melanoma) was -53.3% (active) and the growth (HCT-15 colon) was -33.2% (active). For the same molecule, the growth (HT29 colon) was -44.6% (active), the growth (SNB-75 CNS) was 79.4% and the growth (SNB-19 CNS) was 95.7%. For the same molecule, the growth (SK-MEL-5 melanoma) was 78.9%, the growth (UACC-62 melanoma) was 44.7% and the growth (SK-MEL-28 melanoma) was -47.1% (active). For the same molecule, the growth (SK-MEL-2 melanoma) was 29.5% and the growth (HL-60(TB) leukemia) was 17.2%.
C[C@H]1[C@H](OC(=O)CCC(=O)Nc2cnccn2)O[C@@H]2OC3(C)CC[C@H]4[C@H](C)CC[C@@H]1[C@@]24OO3 showed a growth (NCI-H322M lung) of 77.4%, a growth (HOP-62 NSCLC) of 53.6% and a growth (A549/ATCC NSCLC) of 62.6%. The growth (COLO 205 colon) was 11.9%, the growth (DU-145 prostate) was 77.7% and the growth (MALME-3M melanoma) was 27.5%. The growth (SF-268 CNS) was 56.3%, the growth (SF-295 CNS) was 41.7% and the growth (SF-539 CNS) was 33.2%. It also gave a growth (UACC-257 melanoma) of 56.1%, a growth (M14 melanoma) of 35.9% and a growth (HCT-15 colon) of 12%. The growth (HT29 colon) was 27.3%, the growth (SNB-75 CNS) was 72.6% and the growth (SNB-19 CNS) was 56.3%. It also gave a growth (SK-MEL-5 melanoma) of 26.9%, a growth (UACC-62 melanoma) of 26.3% and a growth (SK-MEL-28 melanoma) of 39.7%. For the same molecule, the growth (SK-MEL-2 melanoma) was 31.2% and the growth (HL-60(TB) leukemia) was 0.224% (active).
With O=C(/C=C/c1ccc(Cl)cc1Cl)c1nc2ccccc2n1Cc1ccc(Br)cc1 the growth (NCI-H322M lung) was 84.4%, the growth (HOP-62 NSCLC) was 94.8% and the growth (A549/ATCC NSCLC) was 86.5%. It also gave a growth (COLO 205 colon) of 100%, a growth (DU-145 prostate) of 83.9% and a growth (MALME-3M melanoma) of 84%. For the same molecule, the growth (SF-268 CNS) was 81%, the growth (SF-295 CNS) was 79.4% and the growth (SF-539 CNS) was 84%. The growth (UACC-257 melanoma) was 84.4%, the growth (M14 melanoma) was 78.4% and the growth (HCT-15 colon) was 46.6%. The growth (HT29 colon) was 53.9%, the growth (SNB-75 CNS) was 50.4% and the growth (SNB-19 CNS) was 74.8%. For the same molecule, the growth (SK-MEL-5 melanoma) was 85%, the growth (UACC-62 melanoma) was 60.7% and the growth (SK-MEL-28 melanoma) was 89.5%. For the same molecule, the growth (SK-MEL-2 melanoma) was 97.2% and the growth (HL-60(TB) leukemia) was 60%.
